This is part of a sample that, as a whole, favours compounds with a hit. Of some 79,000 tested, about 15% had one in any assay. The source made the active and inactive calls. No stated cut-off is given here; in the data, active means growth inhibition above about 70%; inactive means the rest.
Test: NCI Yeast Anticancer Drug Screen. Data for the mec2-1 strain (AID 157)
Conditions: S. cerevisiae mec2-1 strain, at 50.0 µM, active compounds read high
Summary of the method: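 Compounds were applied to mec2-1 yeast cells. Their growth was then compared with that of vehicle-treated cultures to give growth inhibition.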

Structure (SMILES)	growth inhibition
CCNc1nc(C)nc2c1cnn2-c1ccc(C)cc1	-3.4% (inactive)
CC1OC(O[C@@H]2OC=C(C=O)[C@@]3(O)CC[C@H](C)[C@@H]23)C(O)C(O)C1O (stereo partly specified)	-10.4% (inactive)
Nc1nc(=O)n(C2CCC(CO)O2)cc1F (stereo unspecified)	18.1% (inactive)
O=C(O)COc1cccc2ccccc12	-18.6% (inactive)
CCOC1CCC=CO1 (stereo unspecified)	3.7% (inactive)
O=C(Nc1ccccc1Br)c1ccc(F)cc1	3.1% (inactive)

Test: NCI Yeast Anticancer Drug Screen. Data for the sgs1 mgt1 strain (AID 161);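 further: 0% = growth of cultures given vehicle only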
Conditions: S. cerevisiae sgs1 mgt1 strain, at 50.0 µM, active compounds read high
Summary of the method: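 Yeast cells carrying a defined DNA-repair defect were exposed to test compounds. Growth inhibition was measured relative to vehicle-treated controls.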

Structure (SMILES)	growth inhibition
Nc1cc(S(=O)(=O)O)cc2ccc(S(=O)(=O)O)cc12	-14.6% (inactive)
Cc1cc(=O)oc2c(C)c(O)ccc12	-3.15% (inactive)
O=C(OC(=O)c1cccnc1)c1cccnc1	-7.75% (inactive)
O=[N+]([O-])c1ccc(N=Nc2ccc(O)c3c(O)cc(S(=O)(=O)O)cc23)cc1S(=O)(=O)O	6.85% (inactive)
Cc1cccc2c(=O)[nH]c(=O)[nH]c12	-2.15% (inactive)
CC(C)N(C(=O)C12C3C4C5C3C1(C(=O)N(C(C)C)C(C)C)C5C42)C(C)C (stereo unspecified)	12.2% (inactive)
Nc1ccc(/C(=N\O)c2ccccc2)cc1	23.9% (inactive)
Cc1ccc(C(C)C)cc1NC(=O)/C=C/c1ccccc1	36.6% (inactive)
COc1ccc(OC)c(-c2cc(C(=O)O)c3cc4ccccc4cc3n2)c1	-32.8% (inactive)
CCC12CC3(C(=O)OC)OC1C(O)CN1CCc4c(n3c3cc(OC)ccc43)C12 (stereo unspecified)	12.2% (inactive)
Cc1cc(=O)oc2nc(-c3ccccc3)[nH]c(=O)c12	3.2% (inactive)
CCOC(=O)Nc1ccc(S(=O)(=O)c2ccc(Nc3ccnc4cc(Cl)ccc34)cc2)cc1	27.2% (inactive)
O=S(=O)(/C=C/c1ccc(Cl)cc1Cl)Cc1ccccc1CS(=O)(=O)/C=C/c1ccc(Cl)cc1Cl	-27.6% (inactive)
Nc1nc(N)c(Nc2ccc(Cl)cc2)c(Cl)n1	66.3% (inactive)
CCCCN(CCCC)C(=O)C(O)C(=O)N(CCCC)CCCC	-4.4% (inactive)
CC(=O)Oc1nnc(OC(C)=O)c2cc(N)ccc12	4.45% (inactive)
Nc1cc2c(cn1)[nH]c1ccccc12	-13.8% (inactive)
CCOC(=O)C1(C(=O)OCC)CCCCC1=O	-22.9% (inactive)
COc1ccc(/C=N\N2CN(C(CC(N)=O)C(=O)O)C(O)(CCl)N=C2N)cc1OC (stereo unspecified)	3.1% (inactive)
Cc1ccc([Si](C)(C)c2ccccc2)cc1	-2.65% (inactive)

Structure (SMILES)	growth inhibition
COC1CC(OC2C(C)OC(OC3C(C)OC(OC4C(C)OC(O[C@H]5CC[C@@]6(C)C(=CC[C@]7(O)[C@@H]6C[C@@H](OC(=O)/C=C/c6ccccc6)[C@@]6(C)[C@]7(O)CC[C@@]6(O)C(C)=O)C5)CC4OC)CC3OC)CC2OC)OC(C)C1O (stereo partly specified)	5.35% (inactive)
N#CC(C#N)=CNc1cccc(Cl)c1	29.2% (inactive)
C#CCN(CC#C)C(=O)C(=O)c1c[nH]c2ccc(OC)cc12	56.8% (inactive)
CCCCCCCCCCCCCCCC(=O)OCC(=O)O	23.2% (inactive)
Cc1cccc2c1-c1c(C)cccc1C(Cl)S(=O)(=O)C2 (stereo unspecified)	-9.05% (inactive)
N#CC(C#N)=C(O)/C(=C/c1ccc(Cl)cc1Cl)NC(=O)c1ccccc1	-7.9% (inactive)
N#CC(CN1CCCCC1)c1ccccc1 (stereo unspecified)	5.2% (inactive)
O=C1CN(c2ccc(Cl)cc2)C(=O)CN1/N=C/c1ccc(O)c(O)c1	4.4% (inactive)
CN1[C@@H]2C[C@@H](OC(=O)[C@H](CO)c3ccccc3)C[C@H]1[C@@H]1O[C@@H]12	-33.7% (inactive)
CC(=O)c1ccc(C(=O)O)cc1	2.45% (inactive)
CC(C)Oc1c(O)c2c3c(oc(=O)n3C=CC2c2ccccc2)c1OC(C)C (stereo unspecified)	88.2% (active)
COC(=O)/C(=N\N)C(C(=O)C(=O)Nc1nc(=S)[nH][nH]1)c1nc2ccc([N+](=O)[O-])cc2[nH]c1=O (stereo unspecified)	10.1% (inactive)
CCC(C)C(NCc1ccccc1)C(=O)O (stereo unspecified)	26.9% (inactive)
CCCCON1C[C@H](OC(C)=O)C(OC(C)=O)[C@H](OC(C)=O)C1 (stereo partly specified)	-39.1% (inactive)
CCNc1nc(C)nc2c1cnn2-c1ccc(C)cc1	25.3% (inactive)
CC1OC(O[C@@H]2OC=C(C=O)[C@@]3(O)CC[C@H](C)[C@@H]23)C(O)C(O)C1O (stereo partly specified)	9.1% (inactive)
Nc1nc(=O)n(C2CCC(CO)O2)cc1F (stereo unspecified)	16.2% (inactive)
O=C(O)COc1cccc2ccccc12	-0.7% (inactive)
CCOC1CCC=CO1 (stereo unspecified)	39% (inactive)
O=C(Nc1ccccc1Br)c1ccc(F)cc1	-11.3% (inactive)

Test: NCI Yeast Anticancer Drug Screen. Data for the cln2 rad14 strain (AID 165);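 further: 0% = growth equal to vehicle treated cultures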
Conditions: S. cerevisiae cln2 rad14 strain, at 50.0 µM, active compounds read high
Summary of the method: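 Strain: cln2 rad14 yeast, altered in cell cycle control and DNA damage repair. Read-out: growth inhibition vs vehicle.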

Structure (SMILES)	growth inhibition
Nc1cc(S(=O)(=O)O)cc2ccc(S(=O)(=O)O)cc12	-4.35% (inactive)
Cc1cc(=O)oc2c(C)c(O)ccc12	13.7% (inactive)
O=C(OC(=O)c1cccnc1)c1cccnc1	11.5% (inactive)
O=[N+]([O-])c1ccc(N=Nc2ccc(O)c3c(O)cc(S(=O)(=O)O)cc23)cc1S(=O)(=O)O	-24.8% (inactive)
Cc1cccc2c(=O)[nH]c(=O)[nH]c12	-58.8% (inactive)
CC(C)N(C(=O)C12C3C4C5C3C1(C(=O)N(C(C)C)C(C)C)C5C42)C(C)C (stereo unspecified)	1% (inactive)
Nc1ccc(/C(=N\O)c2ccccc2)cc1	0.8% (inactive)
Cc1ccc(C(C)C)cc1NC(=O)/C=C/c1ccccc1	-15.2% (inactive)
COc1ccc(OC)c(-c2cc(C(=O)O)c3cc4ccccc4cc3n2)c1	-69% (inactive)
CCC12CC3(C(=O)OC)OC1C(O)CN1CCc4c(n3c3cc(OC)ccc43)C12 (stereo unspecified)	5.05% (inactive)
Cc1cc(=O)oc2nc(-c3ccccc3)[nH]c(=O)c12	-5.4% (inactive)
CCOC(=O)Nc1ccc(S(=O)(=O)c2ccc(Nc3ccnc4cc(Cl)ccc34)cc2)cc1	-35.8% (inactive)
O=S(=O)(/C=C/c1ccc(Cl)cc1Cl)Cc1ccccc1CS(=O)(=O)/C=C/c1ccc(Cl)cc1Cl	-20.8% (inactive)
Nc1nc(N)c(Nc2ccc(Cl)cc2)c(Cl)n1	35.2% (inactive)
CCCCN(CCCC)C(=O)C(O)C(=O)N(CCCC)CCCC	-9.6% (inactive)
CC(=O)Oc1nnc(OC(C)=O)c2cc(N)ccc12	-1.2% (inactive)
Nc1cc2c(cn1)[nH]c1ccccc12	-16.4% (inactive)
CCOC(=O)C1(C(=O)OCC)CCCCC1=O	11.2% (inactive)
COc1ccc(/C=N\N2CN(C(CC(N)=O)C(=O)O)C(O)(CCl)N=C2N)cc1OC (stereo unspecified)	-5.65% (inactive)
Cc1ccc([Si](C)(C)c2ccccc2)cc1	7.7% (inactive)

Structure (SMILES)	growth inhibition
COC1CC(OC2C(C)OC(OC3C(C)OC(OC4C(C)OC(O[C@H]5CC[C@@]6(C)C(=CC[C@]7(O)[C@@H]6C[C@@H](OC(=O)/C=C/c6ccccc6)[C@@]6(C)[C@]7(O)CC[C@@]6(O)C(C)=O)C5)CC4OC)CC3OC)CC2OC)OC(C)C1O (stereo partly specified)	25.9% (inactive)
N#CC(C#N)=CNc1cccc(Cl)c1	9.45% (inactive)
C#CCN(CC#C)C(=O)C(=O)c1c[nH]c2ccc(OC)cc12	44.5% (inactive)
CCCCCCCCCCCCCCCC(=O)OCC(=O)O	10.3% (inactive)
Cc1cccc2c1-c1c(C)cccc1C(Cl)S(=O)(=O)C2 (stereo unspecified)	4.55% (inactive)
N#CC(C#N)=C(O)/C(=C/c1ccc(Cl)cc1Cl)NC(=O)c1ccccc1	7.9% (inactive)
N#CC(CN1CCCCC1)c1ccccc1 (stereo unspecified)	-41.4% (inactive)
O=C1CN(c2ccc(Cl)cc2)C(=O)CN1/N=C/c1ccc(O)c(O)c1	-16.9% (inactive)
CN1[C@@H]2C[C@@H](OC(=O)[C@H](CO)c3ccccc3)C[C@H]1[C@@H]1O[C@@H]12	-20.4% (inactive)
CC(=O)c1ccc(C(=O)O)cc1	-0.15% (inactive)
CC(C)Oc1c(O)c2c3c(oc(=O)n3C=CC2c2ccccc2)c1OC(C)C (stereo unspecified)	86.6% (active)
COC(=O)/C(=N\N)C(C(=O)C(=O)Nc1nc(=S)[nH][nH]1)c1nc2ccc([N+](=O)[O-])cc2[nH]c1=O (stereo unspecified)	11.7% (inactive)
CCC(C)C(NCc1ccccc1)C(=O)O (stereo unspecified)	-13.2% (inactive)
CCCCON1C[C@H](OC(C)=O)C(OC(C)=O)[C@H](OC(C)=O)C1 (stereo partly specified)	-10.4% (inactive)
CCNc1nc(C)nc2c1cnn2-c1ccc(C)cc1	-27.5% (inactive)
CC1OC(O[C@@H]2OC=C(C=O)[C@@]3(O)CC[C@H](C)[C@@H]23)C(O)C(O)C1O (stereo partly specified)	7.6% (inactive)
Nc1nc(=O)n(C2CCC(CO)O2)cc1F (stereo unspecified)	-2.65% (inactive)
O=C(O)COc1cccc2ccccc12	-24.6% (inactive)
CCOC1CCC=CO1 (stereo unspecified)	28.7% (inactive)
O=C(Nc1ccccc1Br)c1ccc(F)cc1	-18.4% (inactive)
